This excerpt belongs to a sample that is enriched for hits.
KDM5B inh: inhibitors of human KDM5B histone demethylase | Potency, µM (titrated, usually from 57.7 µM), hits mostly inhibitors | KDM5B demethylase, FDH-coupled NADH fluorescence (FDH is formaldehyde dehydrogenase) | Q9UGL1 | 220,000 tested, 2.6% active; active = well fitted inhibition curve with a large enough effect; note: 0% is about no effect; nearly all actives have a fitted effect of over 70% in size
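Here, H3K4me3 peptide (12.5 µM in substrate mix) is demethylated by KDM5BΔAP, 200 nM final, after 10 min compound exposure. Formaldehyde product is coupled through FDH (0.25 U/mL in mix) to NADH fluorescence; 30-min ΔRFU feeds dose-response curves.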
An asterisk follows results filed as active; i = inactive. Potency is the fitted concentration of half-maximal effect.

SMILES	KDM5B inh
O=C(Nc1cccc(C(F)(F)F)c1)c1nc2c(o1)CCN(Cc1nccs1)CC2	i
Brc1ccoc1-c1nc(-c2ccccc2)no1	i
Cc1ncccc1C(=O)N[C@@H]1CN(Cc2ccccc2)C[C@H]1CN(C)C	i
Cc1ccc2nc(C)c(C(=O)N3CCN(S(=O)(=O)c4ccc(C#N)cc4)CC3)cc2c1	i
Cc1cccc(C(=O)Nc2sc3c(c2C(N)=O)CCCCC3)c1	i
O=C(CCc1cc(Cl)no1)N(CCS(=O)(=O)N1CCOCC1)Cc1ccccn1	i
Fc1ccc(-c2ccnc3ncnn23)cc1	28µM*
Cc1cc(CNC(=O)CC2C=CS(=O)(=O)C2)c2[nH]c(-c3ccccc3)c(C)c2c1 (configuration not stated)	28µM*
CCNC(=O)NC(=O)COC(=O)c1cc(-c2ccc(C)o2)nc2ccccc12	i
CS(=O)(=O)CC[C@H](NC(=O)C1=C[C@@H](NC(=O)CCN)[C@@H](O)[C@H](O)C1)C(N)=O	40µM*
CC(CC(=O)O)CC(=O)N1CCOCC1 (configuration not stated)	i
COCCn1cnc2ccc(-c3cccc(C)c3)nc2c1=O	40µM*
COc1ccc(CNC(=O)c2cccc3ccccc23)cc1	i
COc1ccc(CCN2C(=O)O[C@@H]3CN(c4nc(C)cc(C)n4)C[C@@H]32)cc1	18µM*
COc1ncccc1-c1cnc2n[nH]c(-c3ccccc3C)c2n1	40µM*
O=C(Nc1ccc(F)cc1F)c1cc(C2CC2)nn1-c1ccccc1	i
Cc1ccc(CNC(=O)C2CCc3nc(N4CCN(C(=O)C(C)C)CC4)sc3C2)o1 (configuration not stated)	i
CN(C)Cc1ccc2c(c1)c(OC(C)(C)C(=O)NC1CC1)nn2Cc1ccccc1	35µM*
CCC(Sc1nc2ncccc2[nH]1)C(=O)Nc1cccc(OC)c1 (configuration not stated)	i
CCn1c(=O)n(CC)c2cc(N3CCCC3)c(NC(=O)Nc3cccc(SC)c3)cc21	i
COc1ccccc1/C=C/C(=O)c1ccc(OCc2ccccc2)cc1OCc1ccccc1	i
COc1ccccc1-c1ccnc(-n2ncc(C(=O)NCCc3cccnc3)c2C2CC2)n1	32µM*
Cc1cc(C)c([S+](=O)([O-])c2nnn3c2nc(N2CCC(F)CC2)c2ccccc23)c(C)c1	79µM*
O=C(Nc1ccc(Cc2nc3ccccc3s2)cc1)C1CC=CCC1 (configuration not stated)	i
COc1ccc(COCC(O)CN(C)Cc2ccc(OC)c(OC)c2OC)cc1 (configuration not stated)	i
SMILES	KDM5B inh
CCCCNC(=O)c1c(-c2ccccc2)c(-c2ccccc2)nn(C)c1=O	i
Cc1ccccc1-c1nc(S(=O)(=O)c2ccc3c(c2)OCCO3)c(N2CCN(C)CC2)o1	i
CCS(=O)(=O)N(Cc1c(F)cccc1Cl)c1c(C)n(C)n(-c2ccccc2)c1=O	i
COc1ccc(C(=O)NCc2csc(C(C)C)n2)cc1OC1CCN(C(C)=O)CC1	i
CCN(CC)C(=O)c1ccc2c(c1)n(Cc1ccc(OC)cc1)c(=O)c1ccnn12	i
Cc1ccc(-c2nnc(SCc3cccc(S(=O)(=O)N4CCOCC4)c3)n2N)cc1	i
COc1ccccc1CN1CCN(C/C=C/c2ccccc2)CC1	i
CN(Cc1nccs1)c1ccc(-c2nc(-c3ccccc3F)no2)cn1	22µM*
Cn1ccc(Nc2nccc3c(=O)cc(-c4cn[nH]c4)oc23)n1	i
O=C(NCc1nnc2n1C(C(=O)N1CCOCC1)CC2)c1cccnc1 (configuration not stated)	i
O=C(N[C@H]1CCN2C(=O)c3cc(-c4ccc(F)cc4F)ccc3NC(=O)[C@H]12)c1cccs1	i
O=C1NCCCCCCN(C(=O)Cc2ccccc2)[C@@H]2CCC[C@H]12	i
COc1ccc(NC(=O)C(=O)c2c(C)[nH]c3ccccc23)cc1	i
Fc1ccc(N/N=C/c2ccccc2Br)c(F)c1	i
Cc1ccc(-c2cnc(SCC(=O)Nc3ccc(F)c(F)c3)o2)cc1C	i
CSc1cccc(NC(=O)c2cc(Br)ccc2Cl)c1	i
CCCCn1c(=O)n(CC(=O)Nc2cccc(C(C)=O)c2)c(=O)c2c1ncn2Cc1ccco1	i
CCOC(=O)c1cc(NC(=O)C2CCC2)cc(C(=O)OCC)c1	i
Cc1cccc(C(C)C)c1NC(=O)COC(=O)c1ccc2ccccc2n1	i
Cc1nn(-c2ccccc2)cc1C(=O)N1CCC(C(C)C(=O)NCc2ccccc2)CC1 (configuration not stated)	i
Cc1ccc(C(=O)NCCc2cccnc2)cc1	i
Cc1[nH]c2ccc(F)cc2c1CC(=O)NCC(C)(C)CN(C)C	i
C[C@@H]1C(=O)O[C@H]2[C@H]1CC[C@@]1(C)Cc3sc(NC(=O)CN(C)C)nc3[C@@H](C)[C@H]21	i
CN(C)c1ccc(-c2nnnn2[C@H]2CO[C@H]3[C@@H]2OC[C@@H]3NS(=O)(=O)c2ccc3ccccc3c2)cc1	22µM*
Cc1nc(NCC2CC2)ncc1C(=O)O	22µM*
SMILES	KDM5B inh
Cc1nc(C(=O)NC2CCN(c3ncccc3C#N)CC2)cs1	28µM*
COc1cccc(-c2nc(-c3c(C)noc3C)cc3c2cc(C)n3CCN(C)C)c1	40µM*
CCc1nc2c(c(-c3ccc(Cl)cc3)n1)CCN(Cc1cccn1C)CC2	i
CN(Cc1cnn(C)c1)c1ccc(-c2nc(COc3ccccc3)no2)cn1	i
COc1cccc(C(=O)N2CCC(N3C[C@H](O)C[C@H]3C(=O)NC3CCCCC3)CC2)c1C	i
O=C(CCC1CCCC1)N1CCN(C(=O)c2cc(=O)c3ccccc3o2)CC1	i
S=C(NCCc1ccc(Cl)cc1Cl)NC1CCCCC1	i
N#C/C(=C(/O)c1cccc2ccccc12)c1nc2ccccc2[nH]1	i
Fc1ccc(NC2c3ccccc3-c3ccccc32)cc1	i
COc1ccc(C(=O)NC[C@@H]2C=C(C)[C@H](Cc3nnc(-c4ccncc4)o3)C[C@H]2C(C)C)cc1	i
Cc1cc(=O)c(C(=O)N2CCN(Cc3ccccc3)CC2)nn1-c1ccccc1F	i
CCCCCCCNC(=O)Cc1cccs1	i
C/C(=N/Nc1ccc([N+](=O)[O-])cc1)c1ccncc1	i
CCCNC(=O)NCC1c2cc(OC)c(OC)cc2CCN1C(=O)NC(C)C (configuration not stated)	22µM*
COc1cc(NC(=O)c2nc3ccccc3nc2OC)cc(OC)c1	i
CCS(=O)(=O)c1ncc(N(Cc2ccccc2)Cc2ccco2)c(C(=O)Nc2ccccc2)n1	i
Cc1ccc(NC(=O)N2CCCC(c3ccccc3)C2)cc1 (configuration not stated)	i
Cc1cccc(CC(=O)N2CCc3c(nc4cc[nH]n4c3=O)C2)c1	32µM*

Bioassay records as filed in PubChem BioAssay.
